Assay outcomes: PubChem, National Center for Advancing Translational Sciences (NCATS)
Compounds with a hit are over-represented: about 5.4% of the library has one in this group of screens.
Sm TGR inh = inhibitors of Schistosoma mansoni thioredoxin glutathione reductase | 3% of 360,000 active | AID 485364 | purified TGR, DTNB reduction, TNB absorbance 405 nm | Potency, µM (series often up to 114 µM), actives largely listed as inhibitors; active = well fitted inhibition curve with a large enough effect; inconclusive = small, poorly fitted or top-dose-only effect; inactive = no such curve, though single readings can be large or run the other way; also: nearly all actives have a fitted effect of over 60% in size
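First, TGR (20 nM dispensed) and NADPH were mixed with compound. Second, a 15 min room-temperature incubation followed. Third, further NADPH and then DTNB were added to start the reaction. Finally, TNB absorbance was monitored kinetically.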
FMDV antiviral = foot and mouth disease virus antiviral activity. FMDV antiviral cell-based qHTS. Potency, µM (highest dose often 57.9 µM), actives largely listed as inhibitors. 1.2% of 410,000 active. AID 1159524; calls by dose curve; tested in HEK293T cells; also: read-out not given here; nearly all actives have a fitted effect of over 45% in size
Vaccinia mCherry = inhibitors of vaccinia virus infection (mCherry reporter signal); Vaccinia virus mCherry reporter infection, fluorescence; Potency, µM (highest dose often 36.5 µM), most hits filed as inhibitors; 0.63% of 310,000 active; calls by dose curve; tested in A549 cells; also: nearly all actives have a fitted effect of over 35% in size
VACV Venus inh = inhibitors of vaccinia virus (Venus reporter); 0.46% of 330,000 active; Vaccinia virus Venus reporter expression, fluorescence; AID 720580; Potency, µM (highest dose often 36.5 µM), hits mostly inhibitors; calls by dose curve; tested in A549 cells; also: nearly all actives have a fitted effect of over 30% in size
Marburg entry inh = blocks Marburg virus binding to or entry into cells. Marburg virus pseudotyped entry inhibition, cell reporter. Potency, µM (top dose mostly 37.8 µM), usual class: inhibitors. 1.8% of 300,000 active. AID 540276; calls by dose curve; tested in HEK293 cells
LASV entry inh = blocks Lassa virus binding to or entry into cells; Lassa virus pseudotype entry inhibition, cell reporter; Potency, µM (doses to about 37.9 µM), actives largely listed as inhibitors; 1.2% of 300,000 active; calls by dose curve; tested in HEK293 cells; also: nearly all actives have a fitted effect of over 50% in size
Large screens that a line does not name were inactive.

COc1cc(/C=C/[N+](=O)[O-])ccc1OCc1cccc(C(=O)O)c1	FMDV antiviral 10µM, Marburg entry inh inconclusive, LASV entry inh 0.63µM (no result: Sm TGR inh)
CCOc1ccc(NC(=O)c2cnsn2)cc1	Marburg entry inh 8.9µM, LASV entry inh inconclusive
Cc1ccccc1-c1noc(CCC(=O)NCc2ccco2)n1	Sm TGR inh 28µM, LASV entry inh inconclusive
NS(=O)(=O)c1ccc(CCNC(=O)c2cc(-c3ccco3)nc3ccccc23)cc1	Sm TGR inh 8.91µM (no result: Vaccinia mCherry, VACV Venus inh, Marburg entry inh, LASV entry inh)
Cc1ccc2c(c1)-c1onc(C(=O)N3CCN(c4cc(C)ccc4C)CC3)c1CO2	none (no result: Marburg entry inh)
COc1cccc(-c2nc3cc4c(cc3cc2CN(C(=O)c2cccs2)C2CC2)CCC4)c1OC	FMDV antiviral 31.6µM, Vaccinia mCherry inconclusive, VACV Venus inh inconclusive (no result: Sm TGR inh, Marburg entry inh, LASV entry inh)
O=C(NC1CC(=O)N(c2ccc(Cl)cc2)C1)C(=O)c1c[nH]c2ccccc12 (stereo not drawn)	none (no result: Marburg entry inh)
CC(C)[C@H](N)C(=O)N[C@H]1CCC2C3CC=C4C[C@@H](O)CC[C@]4(C)C3CC[C@@]21C (stereo partly drawn)	FMDV antiviral inconclusive, Vaccinia mCherry inconclusive, VACV Venus inh 12.6µM (no result: Sm TGR inh, Marburg entry inh, LASV entry inh)
Cc1cc(C)n(-c2ccc(C(=O)NCC3Cc4cc(-c5cnccn5)ccc4O3)cc2)n1 (stereo not drawn)	FMDV antiviral inconclusive (no result: Sm TGR inh, Marburg entry inh, LASV entry inh)
COC1=C(C2C(OC)CCC3CCCCC32)C2=C(CCCC2)CC1 (stereo not drawn)	none (no result: Sm TGR inh, FMDV antiviral, Vaccinia mCherry, VACV Venus inh, LASV entry inh)
CCOC(=O)c1c(-n2c(C)cc(C=C3C(=O)NC(=S)NC3=O)c2C)sc2c1CCCC2	Sm TGR inh 11.2µM, FMDV antiviral 10µM (no result: Vaccinia mCherry, VACV Venus inh, LASV entry inh)
CCOc1ccc(-n2nc(CO)c(C(=O)NCC(C)O)n2)cc1 (stereo not drawn)	none
Cc1cccn2c(=O)c(/C=C(\C#N)C(=O)NC3CCS(=O)(=O)C3)c(N3CCC(C(N)=O)CC3)nc12 (stereo not drawn)	none
Cc1ccc(Nc2nc(N)nc(CN3CCN(C)CC3)n2)cc1	LASV entry inh inconclusive (no result: Vaccinia mCherry, VACV Venus inh)
N#Cc1c2c(c(N3CCN(c4ccccn4)CC3)n3c1nc1ccccc13)CCC2	Sm TGR inh 40µM (no result: FMDV antiviral, Vaccinia mCherry, VACV Venus inh, Marburg entry inh, LASV entry inh)
COc1ccc(C2/C=C\CN(CC(C)(C)C)CC(=O)N2Cc2ccc(F)cc2)cc1 (stereo not drawn)	Sm TGR inh 32µM (no result: Marburg entry inh, LASV entry inh)
CC(=O)Nc1ccc(CN2CCC(N3CCC(C(=O)NC4CC4)CC3)CC2)cc1	none (no result: Sm TGR inh, Marburg entry inh, LASV entry inh)
Cc1cc(C)c2cc(C(c3nnnn3CC3CCCO3)N3CCN4CCCC4C3)c(=O)[nH]c2c1 (stereo not drawn)	Sm TGR inh 22µM, LASV entry inh inconclusive
CC(C)N1CSC(=S)N(Cc2ccccc2)C1	Sm TGR inh 28µM, FMDV antiviral inconclusive
S=C(NCc1ccccn1)NN=Cc1ccccn1	VACV Venus inh inconclusive, Marburg entry inh inconclusive, LASV entry inh 12.6µM (no result: Sm TGR inh)
O=C(Cn1cc(S(=O)(=O)Cc2ccccc2F)c2ccccc21)NCc1ccccc1Cl	none (no result: Marburg entry inh)
COc1cc(NC(=O)CCCc2nnc3n(CC(C)C)c(=O)c4sccc4n23)cc(OC)c1	none (no result: Marburg entry inh)
CCN(C(=O)c1sc2nc3n(c(=O)c2c1C)CCCCC3)c1ccccc1F	Sm TGR inh inconclusive, LASV entry inh inconclusive (no result: Marburg entry inh)
O=C(N/N=C/c1ccc(N2CCOCC2)o1)c1cccc([N+](=O)[O-])c1	Sm TGR inh 11µM, Marburg entry inh inconclusive
CCOC(=O)C1CCCN(Cc2c(C(=O)N3CCCCC3)nc3c(C)cccn23)C1 (stereo not drawn)	none
COc1cc(/C=C/C(=O)c2ccc(Cl)s2)cc(OC)c1O	Sm TGR inh inconclusive, FMDV antiviral 13µM, Marburg entry inh inconclusive, LASV entry inh inconclusive (no result: Vaccinia mCherry, VACV Venus inh)
O=C(COC(=O)c1ccc([N+](=O)[O-])o1)Nc1cccc(S(=O)(=O)N2CCCCC2)c1	Sm TGR inh inconclusive (no result: LASV entry inh)
CCOC(=O)C1CCCN(C(=O)c2ccc(-c3ccc([N+](=O)[O-])cc3)o2)C1 (stereo not drawn)	Sm TGR inh 6.31µM, FMDV antiviral inconclusive, Marburg entry inh inconclusive
C/C(=N\NC(N)=S)C1C2C3CC4C5CC(C42)C1C53 (stereo not drawn)	Vaccinia mCherry 11.2µM, VACV Venus inh inconclusive, Marburg entry inh inconclusive
COc1ccc(CCNC(=O)c2cc(-c3ccc(C)cc3)nc3n[nH]c(-c4ccc(F)cc4)c23)cc1OC	none (no result: Marburg entry inh)
COc1ccc(N2C(=O)C(CC(=O)Nc3ccccc3)N(CCC3=CCCCC3)C2=O)cc1 (stereo not drawn)	none
Cc1c(C(=O)OCc2ccccc2)[nH]c2c1C(=O)CC(c1ccco1)C2 (stereo not drawn)	Sm TGR inh inconclusive, Vaccinia mCherry inconclusive, VACV Venus inh inconclusive (no result: Marburg entry inh, LASV entry inh)
Cc1cccc2sc(N(Cc3cccnc3)C(=O)c3cccs3)nc12	none (no result: Marburg entry inh)
